# Measurements from the supplement of paper PMC6555819.
# Assays:
# Assay in all cases: PBM binding z-score (relative to random genomic background probes); higher = stronger binding; sequences stand for … in GC…GCGATTGACAGCGTAGAATGAAGG
# [1] = test system: FXR:RXRa (NR concentration 270 nM, RXRa partner concentration 90 nM)
# How it was run: (§1)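 Custom Agilent 4×180K protein-binding microarrays carried double-stranded probes, each with a 34-nt variable region. These regions held direct-repeat seeds, single-nucleotide variants, half-site ablations and random human genomic background sequences. Ligand-free nuclear receptor dimers were incubated on the arrays for 1 h, antibodies against each partner (one per run) detected binding, and scanned fluorescence was regression-normalized. Binding z-scores take the random background probes as reference.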
# [2] = test system: LXRa:RXRa (NR concentration 270 nM, RXRa partner concentration 90 nM)
# How it was run: as §1
# [3] = test system: LXRa homodimer (NR concentration 270 nM)
# How it was run: as §1
# [4] = test system: LXRb:RXRa (NR concentration 270 nM, RXRa partner concentration 90 nM)
# How it was run: as §1
# [5] = test system: LXRb homodimer (NR concentration 270 nM)
# How it was run: as §1
# [6] = test system: PPARa:RXRa (NR concentration 270 nM, RXRa partner concentration 90 nM)
# How it was run: as §1
# [7] = test system: PPARg:RXRa (NR concentration 180 nM, RXRa partner concentration 90 nM)
# How it was run: as §1
# [8] = test system: PPARg:RXRa 270nM:90nM, anti-RXR (NR concentration 270 nM, RXRa partner concentration 90 nM)
# How it was run: as §1
# [9] = test system: PPARg:RXRa 30nM:10nM, anti-RXR (NR concentration 30 nM, RXRa partner concentration 10 nM)
# How it was run: as §1
# [10] = test system: PPARg:RXRa 90nM:30nM, anti-RXR (NR concentration 90 nM, RXRa partner concentration 30 nM)
# How it was run: as §1
# [11] = test system: PPARg:RXRa DBDmut IVT, anti-RXR (DBD mutation: RXRa K156A/R161A, NR concentration 270 nM, RXRa partner concentration 90 nM)
# How it was run: as §1
# [12] = test system: PPARg:RXRa IVT, anti-PPARg (NR concentration 270 nM, RXRa partner concentration 90 nM)
# How it was run: as §1
# [13] = test system: PPARg DBDmut:RXRa IVT, anti-PPARg (DBD mutation: PPARg1 K132A/R137A, NR concentration 270 nM, RXRa partner concentration 90 nM)
# How it was run: as §1
# [14] = test system: PPARg DBDmut IVT, anti-PPARg (DBD mutation: PPARg1 K132A/R137A, NR concentration 270 nM)
# How it was run: as §1
# [15] = test system: PPARg homodimer (NR concentration 180 nM)
# How it was run: as §1
# [16] = test system: PXR:RXRa (NR concentration 270 nM, RXRa partner concentration 90 nM)
# How it was run: as §1
# [17] = test system: PXR homodimer (NR concentration 270 nM)
# How it was run: as §1
# [18] = test system: RARa:RXR (NR concentration 270 nM, RXRa partner concentration 90 nM)
# How it was run: as §1
# [19] = test system: RARa homodimer (NR concentration 270 nM)
# How it was run: as §1
# [20] = test system: RARb:RXRa (NR concentration 270 nM, RXRa partner concentration 90 nM)
# How it was run: as §1
Sequence,PBM binding z-score [1],PBM binding z-score [2],PBM binding z-score [3],PBM binding z-score [4],PBM binding z-score [5],PBM binding z-score [6],PBM binding z-score [7],PBM binding z-score [8],PBM binding z-score [9],PBM binding z-score [10],PBM binding z-score [11],PBM binding z-score [12],PBM binding z-score [13],PBM binding z-score [14],PBM binding z-score [15],PBM binding z-score [16],PBM binding z-score [17],PBM binding z-score [18],PBM binding z-score [19],PBM binding z-score [20]
CCTTACGGGGCAAGGTTATAGCACGGGTGGTACG,0.333,0.325,-0.577,0.153,-0.736,1.33,0.791,0.819,-0.199,0.442,-0.0352,0.442,-0.313,-0.783,0.309,0.145,-0.13,0.546,0.0698,1.78
TCCGACAGGTGAAGGTAACTCAGGTACGCAGTCG,0.658,1.48,-0.467,0.558,-0.785,0.847,0.493,1.09,2.1,1.34,1.51,1.05,-0.595,-0.742,-0.0885,0.293,-0.308,0.63,-0.702,0.858
CCTACAGGGCCACGAAAGGTCATTGATTCAGTGA,4.09,5.83,4.74,4.54,0.292,4.51,1.86,3.15,0.825,2.22,0.816,1.87,-0.216,-0.41,2.63,5.61,1.86,5.07,1.07,4.32
GGAACAAGGGCAAGTTGATAGCAGAGTTTGATGG,0.62,0.417,0.0737,0.264,-0.0748,0.929,1.04,0.726,0.251,0.632,2.92,1.97,-0.205,-0.563,0.831,0.589,1.08,0.364,0.91,2.71
GTACTAAGGTGAATAGGTCGTTGATGAGTAGGCG,1.68,1.21,0.221,0.926,0.00742,2.75,1.77,2.5,0.778,1.53,2.8,3.12,0.603,0.0798,1.34,1.22,0.545,2.45,1.14,2.62
ATCTCTAGGTAAAGATAGTTCAGGGAATGCAAAT,0.392,3.65,0.565,0.755,0.535,1.06,0.543,0.544,0.404,0.317,2.05,1.37,1.02,0.575,0.895,0.937,0.399,0.601,1.17,0.787
AATACAGGGTCATCGTCGGCCAGAGTACGCACAG,7.47,6.48,2.78,4.83,1.41,6.44,6.81,6.01,2.65,4.97,2.45,4.09,1.99,1.48,3,4.39,0.762,5.31,1.13,4.46
TTACCAAGGTGAAGGTCGTTGATCCCTCTGTAGA,2.37,2.03,-0.222,1.45,-0.739,2.55,3.15,3.94,2.09,3.67,1.59,3.45,1.02,-0.236,0.792,1.48,0.114,1.76,-0.599,2.28
CATACTAGGTCAAGGTCAAAGTCGGTTTGTGCCA,6.62,5.81,5.27,4.77,1.99,5.6,8.52,7.01,5.63,6.93,7.56,7.98,3.58,0.96,5.3,5.33,2.51,5.37,2.9,4.96
TCATATAGTTAAAAGGTGAAAGTCGGTGTGGTAA,1.74,1.98,0.272,1.98,0.21,3.42,3.17,5.23,5.04,5.39,3.12,2.36,1.13,0.7,2.01,1.38,0.951,2.72,2.03,2.02
TCATAGAGGTAAAAGGTGAAAGTCGGTGTGGTAA,1.97,1.96,-0.0856,2.03,-0.828,4.69,6.33,6.66,5.72,7.33,2.72,3.24,0.0344,-0.0644,0.851,2.07,-0.248,3.86,0.918,2.07
CGAACGAGGGCATGAGTTGATCGCAAATGCCGAT,0.394,0.374,-0.273,0.109,-0.729,1.45,1.22,1.32,0.129,0.937,2.91,2.12,0.532,-0.694,-0.0725,0.503,-0.144,0.222,-0.96,1.86
ACTATTAGTTGACTTAGGCCAACCGATACGACGC,0.313,0.281,0.278,0.209,1.1,0.0554,1.05,0.478,0.505,0.622,0.581,0.623,1.41,1.22,1.1,0.168,0.397,0.152,0.685,0.896
TCTTGTAGATCAATAGAGCTTAAGAAAGTGCGCT,-0.769,-0.425,-0.995,-0.356,-0.706,0.188,-0.467,0.973,2.31,1.85,1.24,0.112,-0.281,0.00059,-0.672,-0.158,-0.534,-0.251,-1.02,-0.557
AATACATGGTCACTAGGCCAGAGTAGGTACGAAT,-0.31,-0.00437,-0.0579,-0.301,-0.193,0.587,1.65,1.15,0.153,0.688,1.04,2.74,0.798,1.09,0.338,-0.198,-0.158,-0.153,-0.0326,1.14
CCAGACGGGTGAGAAGGTAACTCAGCCTCGATTA,-0.446,-0.488,-0.527,-0.4,-1.08,0.109,0.208,0.0448,-0.616,-0.191,0.114,0.156,-1.55,-1.37,0.298,-0.708,-0.553,-0.463,-0.518,-0.128
CTTCGGAGGACAACAGGAGGTCAGAGCTGCCAGA,1.34,2.65,2.21,1.45,-0.45,2.23,0.516,0.602,-0.765,0.051,0.0715,0.767,-2.3,-1.62,1.69,2.41,0.525,2.64,0.557,2.98
ATATGTAGGTTATCGGGTCTTTCAGTTTGCGCAT,0.832,1.52,1.05,1.64,1.21,3.2,5.24,4.68,2.04,3.97,7.73,6.72,2.3,2.32,2.02,1.2,1.43,1.07,1.78,1.3
ACTAGTTGGTCAGCTGAGATCACACACAATTCGG,-0.123,-0.166,-0.172,0.118,0.186,-0.138,0.977,0.171,0.202,0.195,0.753,0.741,1.02,0.509,-0.286,0.0807,-0.161,0.321,0.12,0.946
TAGCCTCGGTCAGATCGGGCCAGTATACGCTATA,-0.00556,-0.383,-0.622,-0.821,-0.951,-0.586,0.128,-0.706,-0.684,-1.07,-1.11,-0.335,-0.636,-1.63,-1.18,-0.533,-1.31,-0.301,-1.52,1.78
ATATGTAGGTTATCGGGTTATTCAGTTTGCGCAT,1.49,1.81,1.11,2.23,1.29,3.81,6.03,4.99,2.41,4.37,7.05,7.32,2.24,2.13,2.36,1.88,1.38,1.79,2.46,1.11
TCAAATAGGTAAAGGTGAAAGTCGAACGATATGA,0.93,1.78,0.0504,1.72,0.00812,3.48,3.34,4.34,5,4.99,3.65,3.47,1.88,0.968,2.04,1.17,0.187,1.93,0.988,2.28
TCTTCTAGGTCAGTTGGTCAGCTAACGAGCTGCC,2.21,1.87,0.567,1.71,3.5,2.99,3.77,4.43,4.38,4.54,6.39,6.42,3.22,3.33,2.21,1.3,0.447,1.58,1.05,3.79
CCGACTGGGGCAATGGTTACCATACTCAGTACGA,-0.281,-0.63,-0.543,-0.411,-1.1,0.901,2.88,3.63,1.72,3.63,3.21,3.14,-0.545,-0.357,0.166,-0.648,-0.201,-0.309,-0.393,0.161
TTACCAAGGTGAAAGGACGTTGATGCACGCCTTG,0.449,0.351,-0.414,0.198,-0.801,1.72,2.29,3.48,1.96,3.14,1.91,2.84,0.863,0.655,0.691,-0.0719,-0.136,0.603,-0.181,1.6
CCTAGCAGGCCAATTTGGGTCACTCAAGGCTTGA,1.3,1.3,-0.0886,1.16,-1.16,2.37,0.558,0.917,-0.434,0.671,2.7,2.91,-1.03,-1.39,0.323,1.12,-0.236,1.52,-0.55,1.29
CCGACCGGGGCAAAGGTTACCATACTCAGTACGA,2.32,2.1,0.433,2.47,-1.02,4.89,8.71,7.68,6.28,7.92,0.771,3.62,-1.08,-1.57,1.59,2.84,-0.256,4.81,-0.0897,2.66
ATCGAAAGTTCGTGAGGTGAGTATACAGAAAGGC,1.21,1.26,0.0798,0.398,-0.197,1.88,0.759,0.561,0.146,0.655,-1.13,0.316,0.654,0.402,0.342,1.08,0.69,1.39,0.453,2.17
